These results are taken from PubChem BioAssay (NCATS).

Experiment [1] in a line: qHTS drug screen for cell cycle checkpoint inhibitors in PARPi-resistant BRCA-mutant ovarian cancer cell lines. (AID 1963452; calls by dose curve). To be noted: PEO1/OlaR viability, CellTiter-Glo luminescence, 96 h, stronger effect = lower value. In a few lines:
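PEO1, PEO4 and PEO1/OlaR ovarian cancer cells, 600 per well, exposed 96 h at 37C to a dilution series. Viability read by CellTiter-Glo luminescence, normalized to DMSO and empty wells; activity summarized as Z-AUC.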
On the technique in general: In qHTS, concentration-response curves come from the screen itself.

A short description of experiment [2]: qHTS for identification of novel therapeutic agents for treatment of microphthalmiaassociated transcription factor (MiT) renal cell carcinoma (RCC) (AID 1963991; calls by dose curve; further: potency means the concentration at half of the fitted maximal effect). The conditions noted are these: CellTiter-Glo, 48 h; for z-score: stronger effect = lower value. In a few lines:
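Curves over 11 concentrations were fitted to CellTiter-Glo luminescence, scaled between empty wells (0%) and DMSO (100%) viability. Cells were UOK109, UOK124 and UOK145 TFE3-fusion RCC lines at 500/well, exposed 48 hours at 37 C.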

The test system of another experiment is 7G8. The experiment is described as follows: qHTS profiling for inhibitors of Plasmodium falciparum proliferation (AID 504749). Further: nearly all actives have a fitted effect of over 60% in size. Further: potency means the concentration at half of the fitted maximal effect.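 On activity, negative = inhibition: 0% = DMSO vehicle and full inhibition = artemisinin control.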 To be noted: P. falciparum in erythrocytes, SYBR Green DNA, 72 h; series mostly up to 28.7 µM. In a few lines: (§1)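 SYBR Green fluorescence (ex 485 nm, em 535 nm) reports parasite DNA after 72 h compound exposure of infected red cells at 0.3% parasitemia, 2.5% hematocrit; signal normalized to 0.29 uM artemisinin and vehicle wells.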

The next experiment relates to CP192. Described as above. To be noted: P. falciparum in erythrocytes, SYBR Green DNA, 72 h; series mostly up to 28.7 µM. In a few lines: as §1
For the next experiment, the system named is CP217. Described as above. To be noted: P. falciparum in erythrocytes, SYBR Green DNA, 72 h; series mostly up to 28.7 µM. In a few lines:
as §1

Assay in experiment [3]: as above
The conditions noted are these: P. falciparum in erythrocytes, SYBR Green DNA, 72 h; for activity, negative = inhibition: at 28.7 µM (top of the series). The essentials:
as §1

The subject of a further experiment is 3D7. The description is as above. The conditions noted are these: P. falciparum in erythrocytes, SYBR Green DNA, 72 h; series mostly up to 28.7 µM. The essentials: as §1
In another experiment the test system is AA1029. The experiment is described as above. To be noted: P. falciparum in erythrocytes, SYBR Green DNA, 72 h; series mostly up to 28.7 µM. In a few lines:
as §1

In another experiment the test system is AS120. The experiment is described as above. The conditions noted are these: P. falciparum in erythrocytes, SYBR Green DNA, 72 h; series mostly up to 28.7 µM. The essentials: as §1
In the next experiment the test system is ATS189. Described as above. The conditions noted are these: P. falciparum in erythrocytes, SYBR Green DNA, 72 h; series mostly up to 28.7 µM. The essentials: as §1
The subject of another experiment is ATS95. Described as above. The conditions noted are these: P. falciparum in erythrocytes, SYBR Green DNA, 72 h; series mostly up to 28.7 µM. In a few lines: as §1
The test system of another experiment is C2A. The description is as above. To be noted: P. falciparum in erythrocytes, SYBR Green DNA, 72 h; series mostly up to 28.7 µM. In a few lines: as §1
The subject of the next experiment is CP185. The experiment is described as above. To be noted: P. falciparum in erythrocytes, SYBR Green DNA, 72 h; series mostly up to 28.7 µM. In a few lines: as §1
A further experiment deals with CP191. The description is as above. To be noted: P. falciparum in erythrocytes, SYBR Green DNA, 72 h; series mostly up to 28.7 µM. The essentials: as §1
The next experiment relates to CP194. The description is as above. To be noted: P. falciparum in erythrocytes, SYBR Green DNA, 72 h; series mostly up to 28.7 µM. The essentials: as §1
The subject of the next experiment is CP201. Described as above. To be noted: P. falciparum in erythrocytes, SYBR Green DNA, 72 h; series mostly up to 28.7 µM. The essentials: as §1
In a further experiment the test system is CP211. The experiment is described as above. The conditions noted are these: P. falciparum in erythrocytes, SYBR Green DNA, 72 h; series mostly up to 28.7 µM. The essentials:
as §1

In a further experiment the test system is CP215. Described as above. The conditions noted are these: P. falciparum in erythrocytes, SYBR Green DNA, 72 h; series mostly up to 28.7 µM. The essentials:
as §1

Setting [4] is: measured here: PEO1 parental Z-AUC.
Where [5] appears, read: TFE3-RCC UOK109 viability, measured here: UOK109 Z-AUC.
Where [6] appears, read: TFE3-RCC viability, measured here: UOK124 Z-AUC.
Where [7] appears, read: TFE3-RCC viability, measured here: UOK145 Z-AUC.

Each structure is given as a SMILES string. Records with an inconclusive call do not appear. Activity calls are given as the source filed them. Unless noted, the call rests on the fitted dose curve; in most records, active means well fitted inhibition curve with a large enough effect; inconclusive means small, poorly fitted or top-dose-only effect; inactive means flat fitted curve, though single readings scatter.

Regarding `CC(C)OC(=O)C(C)(C)Oc1ccc(C(=O)c2ccc(Cl)cc2)cc1`, the results for the Z-AUC in [1], in experiment [1] (setting [4]) and in [1] (measured here: PEO4 Z-AUC) were -0.547 (inactive), -0.458 and 0.0191, respectively.
On the same counts, the results for `O=C(NCc1ccccc1)c1csc(Nc2ccncn2)n1` are -0.615 (inactive), 0.117 and 0.922.
With `O=C(NC1CCOCC1)c1ccc(-c2cc(-c3cn[nH]c3-c3ccccn3)ccn2)cc1`, the Z-AUC is 0.761 (inactive) in [1], 0.819 in experiment [1] (setting [4]) and 0.929 in experiment [1] (measured here: PEO4 Z-AUC). Besides, the z-score was found to be 0.905 in [2] (setting [5]), 1.11 in experiment [2] (setting [6]) and 0.561 in [2] (setting [7]).
Take `COCCOc1nc(-c2ccc(Cl)c(Cl)c2)n(-c2ccc(NC(=O)CCl)cc2)n1`: the Z-AUC in experiment [1] is -0.18 (inactive); in [1] (setting [4]), 0.0816; in [1] (measured here: PEO4 Z-AUC), -0.069.
On the same counts, the results for `COc1cc(N2CCC(N3CCN(C)CC3)CC2)ccc1Nc1ncnc(Nc2ccccc2S(=O)(=O)C(C)C)n1` are 0.282 (inactive), 0.069 and 0.238.
Consider `C[C@]12CC[C@@H]3c4ccc(O)cc4C[C@@H](CCCCCCCCCS(=O)CCCC(F)(F)C(F)(F)F)[C@H]3[C@H]1CC[C@H]2O` (some centres undefined), for which the Z-AUC was -0.724 (inactive) in [1], -0.171 in experiment [1] (setting [4]) and -1.07 in experiment [1] (measured here: PEO4 Z-AUC). Further, the z-score in experiment [2] (setting [5]) was 1.23; in experiment [2] (setting [6]) it was 0.607; in experiment [2] (setting [7]), 0.767.
For the molecule `CCCCCCCCCCCC1=C(O)C(=O)C=C(O)C1=O`, the results for the Z-AUC in experiment [1], in experiment [1] (setting [4]) and in experiment [1] (measured here: PEO4 Z-AUC) were 1.62 (inactive), 1.09 and 1.19, respectively.
In the case of `O=C(CCCCCCC(=O)Nc1ccccc1)NO`, the Z-AUC in experiment [1] is -0.11 (inactive); in [1] (setting [4]), -0.486; in experiment [1] (measured here: PEO4 Z-AUC), -0.541.
On to `COc1cc2ncnc(-n3nc(-c4ccccn4)nc3N)c2cc1OC`, for which the Z-AUC was -0.168 (inactive) in experiment [1], 0.627 in experiment [1] (setting [4]) and 0.697 in [1] (measured here: PEO4 Z-AUC).
On the same counts, the results for `N#CC1(c2ccc(NC(=O)c3cccnc3NCc3ccncc3)cc2)CCCC1` are 1.21 (inactive), 1.37 and 1.27.
The matching figures for `CCOC(CN1C(=O)[C@](CC(=O)Nc2ccc(C)cc2)(NC(=O)Nc2ccc(C)cc2)c2ccccc21)OCC`: 1.21 (inactive), 1.06 and 1.28.
For the molecule `O=c1cc(CN2CCOCC2)occ1OCCCCCSc1ccnc2cc(C(F)(F)F)ccc12`, the Z-AUC in experiment [1] was -0.111 (inactive); in experiment [1] (setting [4]), -0.421; in experiment [1] (measured here: PEO4 Z-AUC), -0.0909.
With `CC/C(=C(\c1ccccc1)c1ccc(OCCN(C)C)cc1)c1ccccc1`, the Z-AUC is -0.344 (inactive) in experiment [1], -0.716 in experiment [1] (setting [4]) and -0.672 in experiment [1] (measured here: PEO4 Z-AUC). For the same molecule, the Potency is 12.6 µM (active) with 7G8 and 11.2 µM (active) with CP217. For the same molecule, the Potency result in the experiment with CP192 is “inactive”.
Consider `Cc1ccccc1C(C(=O)NC1CCCCC1)N(C(=O)Cn1ccnc1C)c1cccc(F)c1` (centres undefined), for which the Z-AUC in [1] was 0.113 (inactive); in experiment [1] (setting [4]) it was 0.941; in experiment [1] (measured here: PEO4 Z-AUC) it was 0.654. Further, the z-score in experiment [2] (setting [5]) was 0.6; in [2] (setting [6]) it was 0.139; in experiment [2] (setting [7]) it was 0.682.
As for `COc1ccc2cccc(CCNC(C)=O)c2c1`, the z-score in experiment [2] (setting [5]) was 0.892; in experiment [2] (setting [6]) it was 0.661; in experiment [2] (setting [7]) it was 0.732.
For `C=C1C(=O)OC2C=C(C)CCC=C(C)CCC12` (centres undefined), the z-score was 0.459 in [2] (setting [5]), 0.643 in experiment [2] (setting [6]) and 0.399 in [2] (setting [7]).
Consider `CCCCCN(C)CCC(O)(P(=O)(O)O)P(=O)(O)O`, for which the results for the Z-AUC in experiment [1], in experiment [1] (setting [4]) and in experiment [1] (measured here: PEO4 Z-AUC) were 0.387 (inactive), 1.32 and 1.05, respectively. Also, the z-score turned out to be 0.34 in [2] (setting [5]), 0.128 in [2] (setting [6]) and 0.245 in [2] (setting [7]). Further, the activity, negative = inhibition is 13.8% (inactive) in [3] (parasite line A) and 15.2% (inactive) in experiment [3] (parasite line B). Further, the result in the experiment on 3D7, in the experiment on AA1029, with ATS95, in the experiment with C2A, with CP185 and with CP201 was inactive. In addition, the Potency result in the experiment on 7G8, in the experiment on AS120, in the experiment on ATS189, in the experiment on CP191, in the experiment with CP192 and in the experiment with CP194 was “inactive” each time. Besides, the Potency result in the experiment on CP211, with CP215 and in the experiment with CP217 was “inactive” throughout.
`c1ccc2c(-c3cnn4cc(-c5ccc(N6CCNCC6)cc5)cnc34)ccnc2c1`: the results for the Z-AUC in experiment [1], in experiment [1] (setting [4]) and in experiment [1] (measured here: PEO4 Z-AUC) were -0.163 (inactive), -0.568 and -0.419, respectively. For the same molecule, the Potency in [2] (TFE3-RCC UOK109 viability, active = Z-AUC below -0.8 in all three lines) is 18.7 µM (active). Also, the values for the z-score in experiment [2] (setting [5]), in experiment [2] (setting [6]) and in [2] (setting [7]) were -0.898, -1.42 and -1.11, respectively.
As to `CC1=C(/C=C/C(C)=C/C=C/C(C)=C/C(=O)Nc2ccc(O)cc2)C(C)(C)CCC1`, the Z-AUC in [1] is 0.685 (inactive); in [1] (setting [4]), 0.437; in experiment [1] (measured here: PEO4 Z-AUC), 0.121. The Potency is 11.2 µM (active) in experiment [3] (parasite line A); 10 µM (active) in experiment [3] (parasite line B); 8.91 µM (active) in the experiment with 7G8; 10 µM (active) with AS120; 7.94 µM (active) with ATS189; 7.94 µM (active) with CP191. In addition, the Potency with CP192 was 9.53 µM (active); with CP194 it was 13.5 µM (active); with CP211, 10.7 µM (active); in the experiment with CP215, 10.7 µM (active).
Take `O=C1C[C@@H](c2ccc(O)cc2)Oc2cc(O)cc(O)c21`: the Z-AUC in [1] is 0.649 (inactive); in experiment [1] (setting [4]), 1.18; in experiment [1] (measured here: PEO4 Z-AUC), 1.28. The values for the z-score in experiment [2] (setting [5]), in [2] (setting [6]) and in [2] (setting [7]) were 0.38, 0.851 and 0.18, respectively.
